Assay results reported in PubChem BioAssay AID1220 (Sanford-Burnham Center for Chemical Genomics, 2008).
About 1,300 (0.68%) of roughly 190,000 compounds were called active. No stated cut-off is given here; in the data, active means inhibition above about 50%; inactive means the rest. Shown is part of a subset that was picked to be rich in actives.

Molecular target: Mannose-6-phosphate isomerase (Homo sapiens) (UniProt P34949)
Assay: MPI inhibition at elevated mannose 6-phosphate – biochemical, fluorescence intensity, high mannose 6-phosphate, primary screen (AID 1220)
Conditions: recombinant PMI enzyme, coupled fluorescence intensity; at 20 µM; stronger effect = higher value

Sequence of Mannose-6-phosphate isomerase (Homo sapiens) (P34949 whole entry, looked up): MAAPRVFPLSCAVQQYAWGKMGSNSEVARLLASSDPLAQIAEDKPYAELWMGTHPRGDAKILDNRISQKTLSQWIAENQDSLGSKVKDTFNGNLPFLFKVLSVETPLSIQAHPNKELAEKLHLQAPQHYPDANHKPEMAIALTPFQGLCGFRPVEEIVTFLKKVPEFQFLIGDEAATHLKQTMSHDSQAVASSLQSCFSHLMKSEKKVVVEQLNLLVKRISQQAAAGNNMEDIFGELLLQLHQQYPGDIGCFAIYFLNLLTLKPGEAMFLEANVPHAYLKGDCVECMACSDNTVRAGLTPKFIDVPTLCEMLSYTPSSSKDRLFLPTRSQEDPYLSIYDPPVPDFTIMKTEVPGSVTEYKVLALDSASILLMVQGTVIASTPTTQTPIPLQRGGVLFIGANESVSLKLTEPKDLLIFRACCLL

Row | Compound | inhibition
1 | CCc1cc(=O)oc2cc(C)c3c(C)coc3c12 | 4.2% (inactive)
2 | CN1CCc2ccccc2C1C1CCNCC1 (centres undefined) | 8.3% (inactive)
3 | O=C(CN1CCN(c2ccccc2O)CC1)NC(c1ccccc1)c1ccccc1 | 15.4% (inactive)
4 | Cc1ccc(OCC(=O)c2ccc(Cl)s2)c([N+](=O)[O-])n1 | 55.6% (active)
5 | Cc1noc(C(=O)Nc2ccccc2C(F)(F)F)c1Cl | 59.4% (active)
6 | COc1cc(NC(=O)CCNC(=O)Cn2cnc3ccccc3c2=O)cc(OC)c1OC | 10.9% (inactive)
7 | CCOc1cc(NC(=S)NCC2CCCO2)c(OCC)cc1NC(=O)c1ccc(C)cc1 (centres undefined) | 58.2% (active)
8 | Oc1ccc2c(c1)C1CCCC1(N1CCOCC1)O2 (centres undefined) | 24.6% (inactive)
9 | O=S(=O)(Nc1ccc(N2CCOCC2)cc1)c1ccc(Cl)s1 | -4.9% (inactive)
10 | O=C(Oc1cccc2cccnc12)c1ccc(N2C(=O)C3C4CCC(C4)C3C2=O)cc1 (centres undefined) | 50.5% (active)
11 | Cc1cccc(N2CCC(N3CCN(C4CCCCC4)C(CCO)C3)CC2)c1C (centres undefined) | 22.8% (inactive)
12 | COc1cc(C2C(C#N)=C(C)NC(C)=C2C#N)cc(OC)c1OC | 2% (inactive)
13 | CCC(=C(c1ccc(OC)cc1)c1ccc(OC)cc1)c1cn(CC(O)CN2CCN(C)CC2)c2ccccc12 (centres undefined) | -5.7% (inactive)
14 | COc1ccc(OC)c2sc(NC(=O)CCSc3ccccc3)nc12 | 2.1% (inactive)
15 | Cc1c(Cl)c(C(=O)Nc2nc3ccccc3n2CCN2CCCCC2)nn1C | 55.1% (active)
16 | CCCNC(=S)Nc1ccc2nc(-c3ccccn3)c(-c3ccccn3)nc2c1 | -9.4% (inactive)
17 | Nc1ccc(O)cc1C(=O)OCC(=O)c1ccc(C2CCCCC2)cc1 | 60.3% (active)
18 | Cc1cc(=O)oc2cc(OCC(O)CN3CCN(c4ccc(F)cc4)CC3)ccc12 (centres undefined) | 7.1% (inactive)
19 | CC(C)C(=O)NC(c1ccco1)c1ccc2cccnc2c1O (centres undefined) | 37.8% (inactive)
20 | Cc1cc(C)nc(-n2cc(C(=O)c3cc(F)ccc3O)cn2)n1 | 52.4% (active)
21 | CC1=CC(=O)C(C(C)C)=C/C1=N\OC(=O)c1cccc2nc(C)oc12 | 9.2% (inactive)
22 | Cc1cc(C)n(-c2cc(N3CCOCC3)nc(-c3ccccc3)n2)n1 | 8.9% (inactive)
23 | COc1cc(/C=C(/NC(=O)c2ccccc2)C(=O)Nc2ccccc2)c([N+](=O)[O-])cc1OC | 27.2% (inactive)
24 | CCc1ccccc1S(=O)(=O)Cc1ccc(C(=O)NCc2ccc3c(c2)OCO3)o1 | -1.6% (inactive)
25 | Oc1cccc(/C=N/Nc2cc(N3CCCC3)nc(N3CCCC3)n2)c1 | 59.8% (active)

Row | Compound | inhibition
26 | CCOc1ccc(CNC(=O)CCc2cn(Cc3ccccc3)c3ccccc23)cc1 | 0.6% (inactive)
27 | O=c1cc(CO)oc(C(Nc2cccc(C(F)(F)F)c2)c2ccccn2)c1O (centres undefined) | 43.6% (inactive)
28 | Cc1cccc2cc(-c3nc4c(C)cccn4c3NCc3ccco3)c(=O)[nH]c12 | 1.7% (inactive)
29 | COc1ccc(Nc2nnc(Cc3ccc(Cl)cc3)c(=O)[nH]2)c(OC)c1 | 19.1% (inactive)
30 | CCc1ccccc1OCc1nc2ccc(S(=O)(=O)N3CCOCC3)cc2[nH]1 | 9.5% (inactive)
31 | Cn1cc(C(CC(=O)O)C(=O)O)c2ccccc21 (centres undefined) | 4.1% (inactive)
32 | CCn1c(SCC(=O)N/N=C/c2ccc(C)o2)nnc1-c1ccccc1 | 3.1% (inactive)
33 | CN(C)CCCN(C(=O)COc1ccccc1)c1nc2c(F)cccc2s1 | -2.9% (inactive)
34 | COc1ccccc1NC(=O)CN1CCC(n2c(C)nc3cc(F)ccc32)CC1 | -4.8% (inactive)
35 | Cc1cccc(C)c1OCC(=O)N/N=C/c1cc2c(cc1[N+](=O)[O-])OCO2 | -72.5% (inactive)
36 | COc1ccc(NC(=O)Cn2nc3n(c2=S)CCC3)cc1 | 2.7% (inactive)
37 | Cc1[nH][nH]c(=O)c1C(c1c(C)[nH][nH]c1=O)c1cn(Cc2ccccc2Cl)c2ccccc12 | 50.3% (active)
38 | NC(=O)COC(=O)c1cccc(NS(=O)(=O)/C=C/c2ccccc2)c1 | 4.6% (inactive)
39 | NC(CO)C(=O)NNCc1ccc(O)c(O)c1O (centres undefined) | 60.4% (active)
40 | O=C1NC(c2ccccc2)=C(c2nc3ccccc3s2)C(c2ccccc2)N1 (centres undefined) | 14.1% (inactive)
41 | CCOC(=O)C1CCCN(C(=O)c2ccc(C)cc2O)C1 (centres undefined) | 1.2% (inactive)
42 | O=C(Nc1ccc2c(c1)OCCO2)c1cccc(S(=O)(=O)N2CCCCC2)c1 | 18.2% (inactive)
43 | CCc1cccc(NC(=O)c2snc3c(=O)[nH]cnc23)c1 | 7.2% (inactive)
44 | CN1CCN(C(c2ccccn2)c2cc(Cl)c3cccnc3c2O)CC1 (centres undefined) | 43.8% (inactive)
45 | Cc1ccc2cccc(OC(=O)c3ccc4c(c3)OCCO4)c2n1 | 54% (active)
46 | CCCC(=O)NC(c1ccco1)c1c(O)ccc2ccccc12 (centres undefined) | 33.6% (inactive)
47 | CCNc1nc(NC(C)C)nc(N(n2cnnc2)S(=O)(=O)c2ccc(C)cc2)n1 | 5.3% (inactive)
48 | O=c1oc(-c2cccs2)nc2ccc(Br)cc12 | -3% (inactive)
49 | Nc1cc(=O)[nH]c(SCc2nnc(-c3ccccc3)o2)n1 | -0.3% (inactive)
50 | COc1cccc(CNc2ccc(S(N)(=O)=O)cc2)c1OC | -2.8% (inactive)

Row | Compound | inhibition
51 | O=C(N/N=C/c1ccncc1)c1cccc(NC(=O)c2ccc(Cl)cc2)c1 | -140% (inactive)
52 | Oc1cccc2cc3cccc(O)c3c(O)c12 | -119% (inactive)
53 | Cc1ccc(/C(N)=N/OC(=O)c2cccc(F)c2)cc1 | 3.9% (inactive)
54 | O=C(Oc1c(CN2CCOCC2)cc(Cl)c2cccnc12)c1ccccc1 | 56.3% (active)
55 | CCc1cccc(NC(=O)CS(=O)Cc2nc(-c3ccc(C)cc3)oc2C)c1 (centres undefined) | 6.8% (inactive)
56 | COc1ccccc1OCC(=O)Sc1ccc(C)cc1 | 13% (inactive)
57 | COCc1cc(C)[nH]c(=O)c1C#N | -5.6% (inactive)
58 | CCN(CC)S(=O)(=O)c1ccc(N2C(=O)Nc3ccccc3N2O)cc1 | -8.2% (inactive)
59 | COc1ccc(C)cc1NC(=O)c1ccoc1C | 3.7% (inactive)
60 | O=C(CCCSc1nc2ccccc2s1)NC1=NCCS1 | 1.7% (inactive)
61 | NC(=O)C1=C[C@H](c2ccc(C(F)(F)F)cc2)C[C@H](OCCCCO)O1 | 53.7% (active)
62 | Clc1ccc(-c2ccc(C=Nc3ccc(N4CCOCC4)cc3)o2)cc1 | 24.7% (inactive)
63 | O=C(Nc1ccccc1)C1=C[C@H](c2ccc(Br)cc2)C[C@H](OCc2ccc(CO)cc2)O1 | 13.9% (inactive)
64 | O=C(NCCc1ccccc1)c1ccccc1F | 8.3% (inactive)
65 | Cc1ccc(N(Cc2ccc([N+](=O)[O-])cc2)C(=O)c2ccco2)cc1C | 4.7% (inactive)
66 | CN1CCN(CC(=O)Nc2ccccc2[N+](=O)[O-])CC1 | -2.9% (inactive)
67 | COc1cc(C2C(C#N)=C(N)Oc3c2ccc2ccccc32)ccc1OCC(=O)Nc1cccc(C)c1 (centres undefined) | 53.4% (active)
68 | Cc1csc(NC(=O)c2ccc(OCC3CCCO3)cc2)n1 (centres undefined) | 1.2% (inactive)
69 | CCOC(=O)c1nn(-c2ccc(OC)cc2)c(=O)c2c(N)scc12 | 27.4% (inactive)
70 | Cc1cc(N2CCCCC2)ccc1[N+](=O)[O-] | 44.8% (inactive)
71 | O=C(CCNc1cc(Cl)cc(Cl)c1)c1cccs1 | 7.8% (inactive)
72 | COc1ccccc1-c1nnc(NC(=O)C(C)Sc2nncn2C)s1 (centres undefined) | -2.2% (inactive)
73 | CCOC(=O)N/N=C/c1ccc(N(CC)CC)cc1O | 53.3% (active)
74 | O=C(Nc1nn[nH]n1)c1cccc([N+](=O)[O-])c1 | 1.8% (inactive)
75 | Cc1csc(=Nc2c(C)n(C)n(-c3ccccc3)c2=O)n1-c1ccccc1 | 5.3% (inactive)

Row | Compound | inhibition
76 | CCOc1cc(N2CCOCC2)c(OCC)cc1NC(C)C(=O)N1CCN(CC)CC1 (centres undefined) | 57.1% (active)
77 | CCOc1ccccc1CNc1ccc(O)cc1 | 59.4% (active)
78 | COc1ccc([N+](=O)[O-])cc1COc1ccc2c(-c3ccccc3)cc(=O)oc2c1 | -4.2% (inactive)
79 | c1ccc(-c2csc3ncnc(NCCCN4CCOCC4)c23)cc1 | -16.3% (inactive)
80 | Cc1nc(NCC2CC2)c2nnn(Cc3ccccc3)c2n1 | 59.2% (active)
81 | O=C1c2ccccc2C(=O)c2c1cccc2N1CCCC1 | 19.4% (inactive)
82 | CC(=O)Nc1ccc(N(C(=O)CNC(=O)c2ccco2)C(C(=O)NCc2ccco2)c2ccccc2F)cc1 (centres undefined) | 60.4% (active)
83 | CN(C(=O)COc1ccccc1)c1nnc(-c2cccnc2)s1 | -0.3% (inactive)
84 | CCn1c(SCC(=O)N/N=C/c2cc(OC)c(O)c(OC)c2)nc2ccccc21 | -11% (inactive)
85 | CN(C)c1ccc(C(=S)N2CCN(C(=S)Nc3ccc(Cl)cc3)CC2)cc1 | -7.1% (inactive)
86 | O=C(NCC(=O)N(c1cccnc1)C(C(=O)NC1CCCC1)c1ccccc1)c1ccco1 (centres undefined) | -14.2% (inactive)
87 | NS(=O)(=O)c1ccc(CCNC(=O)c2ccc(S(=O)(=O)N3CCCCC3)cc2)cc1 | -2.8% (inactive)
88 | Cc1c(Cl)cccc1NC(=S)Nc1ccccn1 | 3.2% (inactive)
89 | C=CCc1c(OC)ccc2ccc(=O)oc12 | 0.3% (inactive)
90 | COc1ccccc1NC(=O)NCC(=O)Nc1c(C)cccc1C | -13.9% (inactive)
91 | Cc1ccccc1Cn1nnc(-c2ccc3c(c2)OCO3)n1 | 12.9% (inactive)
92 | O=C(NCc1ccco1)c1ccc(CN2CCOCC2)cc1 | -9.5% (inactive)
93 | COCCNC(=S)Nc1cccc2cnccc12 | 48% (inactive)
94 | CCOC(=O)Cn1cc(C(=O)c2cccs2)c2ccccc21 | 5.6% (inactive)
95 | CCOc1cc(C(c2c(C)[nH][nH]c2=O)c2c(C)[nH][nH]c2=O)ccc1O | 49.7% (inactive)
96 | Cc1cccc[n+]1C1C(c2ccc([N+](=O)[O-])cc2)C(C#N)=C(C(=C=[N-])C#N)NC1(O)C1CC1 (centres undefined) | 15.2% (inactive)
97 | CCCC(=O)NC(c1cccs1)c1cc(Cl)c2cccnc2c1O (centres undefined) | 38.8% (inactive)
98 | CC1=CC(=O)C(C(C)C)=C/C1=N/OC(=O)c1cccc([N+](=O)[O-])c1 | -0.5% (inactive)
99 | Cc1ccc(C(NC(=O)C(C)C)c2cc([N+](=O)[O-])c3cccnc3c2O)cc1 (centres undefined) | 53.9% (active)
